The values below come from PubChem BioAssay (EPA / NIEHS).

Calls of active or inactive are those of the source. How the source made its calls: active means hit-call score of the fitted dose curve at least 0.9, where 1 is the maximum; inactive means score below 0.9.

Test [1] is described as follows: BSK_3C_SRB: Viability Assessment in the BioMAP Diversity Plus: 3C Assay (AID 2283023).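 Further: fitted both ways against DMSO so a hit may be signal rise or drop.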 The conditions noted are these: primary human endothelial cells (HUVEC). The method, boiled down: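 Primary human umbilical vein endothelial cells in the 3C system were read 24 h after compound dosing. Total protein was stained with 0.1% sulforhodamine B after 10% TCA fixation and read at 560 nm, with bidirectional fitting against DMSO as baseline.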

Read-out in test [2]: Matrix Metallopeptidase 1 (MMP1), MMP1 (gene 4312)
Put plainly: BSK_BE3C_MMP1: BioMAP Diversity Plus: BE3C Assay for Matrix Metallopeptidase 1 (MMP1) Biomarker Activity (AID 2283024). The conditions noted are these: primary human bronchial epithelial cells; actives raise or lower the signal. In short, it runs like this:
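MMP1 signal, measured by ELISA after a 24 h chemical exposure of human primary bronchial epithelial cells, is analysed with bidirectional fitting using DMSO as negative control.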

A short description of test [3]: BSK_3C_Vis: BioMAP Diversity Plus: 3C Assay for Morphology Visualization (AID 2283025).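 Further: fitted both ways so gain or loss versus DMSO counts.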 Particulars: primary human endothelial cells (HUVEC). In short, it runs like this:
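Morphology read by light microscopy serves as a background control for the multiplexed 3C assay in human umbilical vein endothelial cells, taken 24 h after dosing, with DMSO as the negative control and bidirectional curve fitting.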

Read-out in test [4]: Pselectin, SELP (gene 6403)
Nature of the test: BSK_4H_Pselectin: BioMAP Diversity Plus: 4H Assay for Pselectin Biomarker Activity (AID 2283026). Particulars: primary human endothelial cells (HUVEC); actives raise or lower the signal. In short, it runs like this: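 Endothelial primary cells (human umbilical vein) are dosed, incubated 24 h, and assayed for surface P-selectin by ELISA; responses in either direction are fitted relative to the DMSO negative control.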

The nature of test [5]: BSK_BE3C_SRB: Viability Assessment in the BioMAP Diversity Plus: BE3C Assay (AID 2283028). Particulars: primary human bronchial epithelial cells. In short, it runs like this:
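Human primary bronchial epithelial cells were exposed to test chemicals for 24 h. Total protein in parallel cultures was then measured by staining with 0.1% sulforhodamine B after 10% TCA fixation, with absorbance read at 560 nm. Activity was fitted bidirectionally against DMSO.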

Read-out in test [6]: Thrombomodulin, THBD (gene 7056)
Put plainly: BSK_3C_Thrombomodulin: BioMAP Diversity Plus: 3C Assay for Thrombomodulin Biomarker Activity (AID 2283029). Particulars: primary human endothelial cells (HUVEC); actives raise or lower the signal. The method, boiled down:
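Endothelial cells from umbilical vein are dosed with test chemical and incubated 24 h. Thrombomodulin is then quantified by ELISA, with DMSO serving as negative control and activity baseline.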

Read-out in test [7]: Urokinase-type plasminogen activator receptor (uPAR), PLAUR (gene 5329)
Put plainly: BSK_4H_uPAR: BioMAP Diversity Plus: 4H Assay for Urokinase-type plasminogen activator receptor (uPAR) Biomarker Activity (AID 2283030). Particulars: primary human endothelial cells (HUVEC); actives raise or lower the signal. The method, boiled down:
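Primary human umbilical vein endothelial cells were exposed to chemical for 24 h before cell-surface uPAR was quantified by ELISA. Activity was fitted bidirectionally against the DMSO negative control baseline.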

Read-out in test [8]: Vascular endothelial growth factor receptor 2 (Homo sapiens) (UniProt P35968)
Put plainly: BSK_4H_VEGFRII: BioMAP Diversity Plus: 4H Assay for Vascular endothelial growth factor receptor 2 (VEGFR2) Biomarker Activity (AID 2283031). The conditions noted are these: primary human endothelial cells (HUVEC); actives raise or lower the signal. The method, boiled down: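 Primary human umbilical vein endothelial cells in the BioMAP 4H system were dosed with test chemical, and 24 h later VEGFRII was measured by ELISA. Activity was fitted bidirectionally against DMSO as negative control and baseline.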

Read-out in test [9]: Human Leukocyte Antigen - DR isotype (HLADR), HLA-DRA (gene 3122)
Nature of the test: BSK_BE3C_HLADR: BioMAP Diversity Plus: BE3C Assay for Human Leukocyte Antigen - DR isotype (HLADR) Biomarker Activity (AID 2283032). The conditions noted are these: primary human bronchial epithelial cells; actives raise or lower the signal. The method, boiled down: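 Chemicals are dosed onto BE3C bronchial epithelial cultures of human origin and left 24 h. HLA-DR is then measured by ELISA, and the endpoint is fitted in both directions using DMSO as the activity baseline.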

Read-out in test [10]: Vascular cell adhesion molecule 1 (VCAM1), VCAM1 (gene 7412)
Nature of the test: BSK_4H_VCAM1: BioMAP Diversity Plus: 4H Assay for Vascular cell adhesion molecule 1 (VCAM1) Biomarker Activity (AID 2283033).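 On outcome: cell-surface VCAM-1 protein measured by ELISA.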 The conditions noted are these: primary human endothelial cells (HUVEC); actives raise or lower the signal. In short, it runs like this: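 Chemicals are added to primary human umbilical vein endothelial cells. After 24 h, VCAM-1 levels are measured by ELISA. Values come from bidirectional fitting referenced to DMSO.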

Read-out in test [11]: Interferon-gamma inducible Protein 10 (IP10), CXCL10 (gene 3627)
Put plainly: BSK_BE3C_IP10: BioMAP Diversity Plus: BE3C Assay for Interferon-gamma inducible Protein 10 (IP10) Biomarker Activity (AID 2283034). The conditions noted are these: primary human bronchial epithelial cells; actives raise or lower the signal. The method, boiled down:
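IP-10 quantified by ELISA serves as the endpoint. Cells: primary human bronchial epithelium, read 24 h after compound addition. Activity is derived by bidirectional fitting with DMSO as negative control.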

Read-out in test [12]: Monokine induced gamma interferon (MIG), CXCL9 (gene 4283)
Put plainly: BSK_BE3C_MIG: BioMAP Diversity Plus: BE3C Assay for Monokine induced gamma interferon (MIG) Biomarker Activity (AID 2283035).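 On outcome: MIG protein measured by ELISA in BE3C cultures after 24 h of dosing.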 Particulars: primary human bronchial epithelial cells; actives raise or lower the signal. The method, boiled down:
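ELISA quantified MIG after 24 h exposure of primary bronchial epithelial cultures, analysed in both directions relative to DMSO. Cytotoxicity tracked in parallel cultures by sulforhodamine B staining.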

Read-out in test [13]: Transforming growth factor beta 1 (TGFb1), TGFB1 (gene 7040)
Put plainly: BSK_BE3C_TGFb1: BioMAP Diversity Plus: BE3C Assay for Transforming growth factor beta 1 (TGFb1) Biomarker Activity (AID 2283036;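 on outcome: TGF-b1 protein level measured by ELISA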). The conditions noted are these: primary human bronchial epithelial cells; actives raise or lower the signal. The method, boiled down:
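Bronchial epithelial primary cells are treated with test chemical, then TGF-b1 is quantified by ELISA after 24 hours. Values derive from bidirectional fitting against DMSO, with cytotoxicity checked by SRB staining in parallel cultures.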

Read-out in test [14]: Plasminogen activator inhibitor-1 (PAI1), SERPINE1 (gene 5054)
Put plainly: BSK_BE3C_PAI1: BioMAP Diversity Plus: BE3C Assay for Plasminogen activator inhibitor-1 (PAI1) Biomarker Activity (AID 2283037). The conditions noted are these: primary human bronchial epithelial cells; actives raise or lower the signal. The method, boiled down:
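Values derive from bidirectional fitting against DMSO baseline of PAI-1 levels, measured by ELISA in human bronchial epithelial cells 24 h after compound addition.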

Read-out in test [15]: urokinase plasminogen activator (uPA), PLAU (gene 5328)
Put plainly: BSK_BE3C_uPA: BioMAP Diversity Plus: BE3C Assay for urokinase plasminogen activator (uPA) Biomarker Activity (AID 2283038).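 On outcome: uPA protein level quantified by ELISA in cell cultures; uPA read one day after compound addition.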 Particulars: primary human bronchial epithelial cells; actives raise or lower the signal. The method, boiled down: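 Human primary bronchial epithelial cells were exposed to chemical for 24 h, then uPA levels were measured by ELISA. Responses were fitted bidirectionally against DMSO as negative control and baseline. Parallel SRB staining of total protein gauged overt cytotoxicity.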

Read-out in test [16]: Urokinase-type plasminogen activator receptor (uPAR), PLAUR (gene 5329)
Nature of the test: BSK_BE3C_uPAR: BioMAP Diversity Plus: BE3C Assay for Urokinase-type plasminogen activator receptor (uPAR) Biomarker Activity (AID 2283039).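 On outcome: cells exposed to compound for one day before measurement.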 The conditions noted are these: primary human bronchial epithelial cells; actives raise or lower the signal. In short, it runs like this:
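Steps: dose human primary bronchial epithelial cells, incubate 24 h, measure uPAR by ELISA, then fit gain- or loss-of-signal response bidirectionally relative to DMSO.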

Read-out in test [17]: Interleukin-6 (IL6), IL6 (gene 3569)
Nature of the test: BSK_CASM3C_IL6: BioMAP Diversity Plus: CASM3C Assay for Interleukin-6 (IL6) Biomarker Activity for (AID 2283040). The conditions noted are these: primary human coronary artery smooth muscle cells; actives raise or lower the signal.

Read-out in test [18]: Tissue plasminogen activator (tPA), PLAT (gene 5327)
Put plainly: BSK_BE3C_tPA: BioMAP Diversity Plus: BE3C Assay for Tissue plasminogen activator (tPA) Biomarker Activity (AID 2283041).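 Further: tPA level quantified by ELISA one day after compound addition.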 The conditions noted are these: primary human bronchial epithelial cells; actives raise or lower the signal. In short, it runs like this:
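Gain- or loss-of-signal in tPA, measured by ELISA, derived by bidirectional fitting against DMSO. Cells: human primary bronchial epithelial; read at 24 h after chemical dosing.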

Test [19] is described as follows: BSK_4H_SRB: Viability Assessment in the BioMAP Diversity Plus: 4H Assay (AID 2283027).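 Further: cells exposed to compound for 24 h before staining.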 Particulars: primary human endothelial cells (HUVEC). The method, boiled down:
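Cytotoxicity read-out in primary human endothelial cells: after 24 h compound exposure, cells were TCA-fixed (10%), stained with 0.1% SRB and absorbance taken at 560 nm. Values fitted in both directions relative to DMSO.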

The AC50 is the concentration at which the activity in the assay is half-maximal. Turning to `COC(=O)c1c(Cl)c(Cl)c(C(=O)OC)c(Cl)c1Cl`, the result in [1], in test [2], in test [4], in [5], in test [6] and in test [7] was inactive. Further, the outcome in [8], in test [9], in test [10], in test [11], in test [12] and in test [13] was inactive. The result in test [14], in test [15], in test [16], in test [17] and in test [18] was inactive. In addition, the AC50 in [3] was 39 µM (active).
Take `O=C(NS(=O)(=O)/C=C/c1ccccc1)c1ccc(F)cc1Cl`: the result in test [1], in [2], in test [3], in [4], in test [19] and in test [5] was inactive. Further, the outcome in test [6], in test [7], in test [8], in [10], in test [11] and in [12] was inactive. Moreover, the outcome in test [13], in test [14], in [15], in [16] and in test [17] was inactive. The AC50 in test [9] is 6.15 µM (active).
Turning to `O=C(OC[C@H]1O[C@@H](OC(=O)c2cc(O)c(O)c(OC(=O)c3cc(O)c(O)c(O)c3)c2)[C@H](OC(=O)c2cc(O)c(O)c(OC(=O)c3cc(O)c(O)c(O)c3)c2)[C@@H](OC(=O)c2cc(O)c(O)c(OC(=O)c3cc(O)c(O)c(O)c3)c2)[C@@H]1OC(=O)c1cc(O)c(O)c(OC(=O)c2cc(O)c(O)c(O)c2)c1)c1cc(O)c(O)c(OC(=O)c2cc(O)c(O)c(O)c2)c1`, the AC50 in test [1] is 9.7 µM (active); in [2], 10.8 µM (active); in [4], 6.1 µM (active); in [7], 3.15 µM (active); in [9] it was 8.27 µM (active); in [10] it was 9.44 µM (active). For the same molecule, the AC50 is 9.85 µM (active) in test [11]; 10.2 µM (active) in test [12]; 9.35 µM (active) in [13]; 1.87 µM (active) in test [15]; 4.13 µM (active) in test [16]. The result in test [3], in test [19], in test [5], in test [6], in [8] and in test [14] was inactive. Further, in test [17], the outcome was inactive.
`C1=CCCC=CCCC=CCC1`: the result in test [1], in test [2], in test [3], in [5], in [6] and in [7] was inactive. Moreover, the result in test [8], in [9], in test [10], in [11], in [12] and in [13] was inactive. Besides, the outcome in test [14], in test [15], in test [16] and in test [17] was inactive.
On to `COCCOCCOCCOC`, for which the outcome in test [1], in test [2], in test [3], in [4], in [19] and in test [5] was inactive. The result in [6], in test [7], in test [8], in [9], in test [10] and in test [11] was inactive. Also, the result in test [12], in test [13], in test [14], in [15], in [16] and in test [17] was inactive. In addition, the outcome in test [18] was inactive.
